Several values for one entry are separate records, joined by “and”; a condition that tells them apart may be missing. Equal entries are not always repeated. Compounds without any hit were thinned out: in the full panel of roughly 79,000, 15% have a hit. No stated cut-off is given here; in the data, active means growth inhibition above about 70%; inactive means the rest.
Experiments:
[1] = NCI Yeast Anticancer Drug Screen. Data for the rad50 strain (AID 155);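 further: 0% = growth of vehicle-only cultures of the same strain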; details: S. cerevisiae rad50 strain growth inhibition; at 50.0 µM; hits give high values
Method in brief: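 Growth of the mutant yeast was measured after compound exposure and referenced to vehicle-treated cultures.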

[2] = NCI Yeast Anticancer Drug Screen. Data for the mec2-1 strain (AID 157); details: S. cerevisiae mec2-1 strain, at 50.0 µM, hits give high values
Method in brief: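 Cells of the genetically defined mec2-1 yeast strain are incubated with test compound. Inhibition of growth is calculated against vehicle-treated controls.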

[3] = NCI Yeast Anticancer Drug Screen. Data for the sgs1 mgt1 strain (AID 161);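 further: 0% = growth of cultures given vehicle only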; details: S. cerevisiae sgs1 mgt1 strain, at 50.0 µM, hits give high values
Method in brief: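 Mutant yeast exposed to compound; growth scored against vehicle-only wells.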

[4] = NCI Yeast Anticancer Drug Screen. Data for the cln2 rad14 strain (AID 165);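 further: 0% = growth equal to vehicle treated cultures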; details: S. cerevisiae cln2 rad14 strain, at 50.0 µM, hits give high values
Method in brief: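 The screen exposed genetically defined yeast (cln2 rad14) to test compounds and scored growth inhibition relative to vehicle-treated controls.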

[5] = NCI Yeast Anticancer Drug Screen. Data for the bub3 strain (AID 167); details: S. cerevisiae bub3 mutant strain, at 50.0 µM, hits give high values
Method in brief: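 Whole-cell yeast assay. The mutant strain was incubated with compounds, and growth inhibition was determined by comparison with vehicle-treated cells.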

[6] = NCI Yeast Anticancer Drug Screen. Data for the mlh1 rad18 strain (AID 175); details: S. cerevisiae mlh1 rad18 strain growth inhibition; at 50.0 µM; hits give high values
Method in brief: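 Compound-treated yeast growth, normalised to vehicle controls. Strain bears defined DNA repair mutations.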

Measured: growth inhibition

COC1OC(COC(=O)c2ccc([N+](=O)[O-])cc2)C2OC12 (configuration not stated)
inactive: [1] 7.6% and -6.95% | [2] -7.95% and -1% | [3] 8.7% and 1.4% | [4] 17.2% and 28.4% | [5] 27.2% and -2.85% | [6] 7.95% and 8.15%

O=C1/C(=C/c2ccc(F)cc2)CCC/C1=C\c1ccc(F)cc1
inactive: [1] 26.6% and -14.2% | [2] -25.7% and -10.3% | [3] 34.2% and 1.45% | [4] 27.7% and -21.4% | [5] 15.4% and -5.45% | [6] 18.9% and -6.1%

COC(=O)C(C)(C)O
inactive: [1] -1.2% and 20.4% | [2] 8.2% and -28.9% | [3] -4.15% and -12% | [4] -26.9% and -75.2% | [5] 1.95% and -19.1% | [6] 3.1% and 1.55%

COC(=O)c1cccc2c[n+]3c(cc12)-c1[nH]c2cc(OC)ccc2c1CC3
inactive: [1] 4.55% and 53% | [2] -16.9% and 8.8% | [3] -0.05% and 21.1% | [4] -8.05% and -7.6% | [5] 4.6% and 13.1% | [6] 14.6% and 13.7%

O=C1NC2OC(CO)C(O)C(O)C2O1 (configuration not stated)
inactive: [1] -44.6% and -35.5% | [2] -7.65% and -15.7% | [3] -51% and -63% | [4] -24.5% and -10.2% | [5] -61.6% and -22.9% | [6] -64.4% and -54.4%

COCC1OC(OC)C(OC)C(OC)C1OC (configuration not stated)
inactive: [1] -4.45% and 3.1% | [2] -13% and -0.5% | [3] 8.35% and -0.1% | [4] -49.7% and 1.25% | [5] -21.1% and 1.3% | [6] -4.8% and -4.25%

Nc1ccc2nc[nH]c2c1
inactive: [1] -15.3% and 18.9% | [2] -7.6% and -4.65% | [3] -7.55% and -18.6% | [4] 14.7% and 16.6% | [5] 2.25% and -1% | [6] -0.9% and 14.3%

CC(CC(=O)O)C(C(=O)O)C(=O)O (configuration not stated)
inactive: [1] 0.4% and 7.6% | [2] -25.9% and 2.4% | [3] -33.5% and -16.6% | [4] -32.2% and 0.4% | [5] -21.8% and 8.7% | [6] -18.3% and -7.75%

CC1OC(n2cnc3c(N)ncnc32)C(O)C1O (configuration not stated)
inactive: [1] -3.75% and 14.4% | [2] 8.1% and -3.35% | [3] 2.5% and -12.4% | [4] -53.2% and 5.3% | [5] 0.85% and -1% | [6] -0.4% and -13.8%

CC1C2C=CC(C2)C1C(=O)O (configuration not stated)
inactive: [1] 5.15% and 13.9% | [2] 28.8% and 5.1% | [3] -0.05% and 5.85% | [4] -42% and 9.65% | [5] 7.8% and -1.95% | [6] 7.1% and 11.2%

CC12CCC(C(=O)OC1=O)C2(C)C (configuration not stated)
inactive: [1] 3.8% and -0.45% | [2] -8.2% and 4.05% | [3] -46.8% and -13.5% | [4] 28.1% and -51% | [5] -29.8% and 0.35% | [6] -55% and -0.75%

CCN(CC)CCCNC
inactive: [1] 6.2% and 26.6% | [2] -4.75% and 7.75% | [3] 3.2% and 3.7% | [4] 2.25% and -25.1% | [5] -9.6% and -4.5% | [6] 7.3% and 25.2%

Cn1c(=O)c(Br)cn(C2OC(CO)C3OC32)c1=O (configuration not stated)
inactive: [1] -6.35% and -9.05% | [2] -0.8% and -4.2% | [3] 18.1% and 4.9% | [4] -19.4% and -15.4% | [5] 25.4% and -4.1% | [6] 4.15% and -0.65%

C/C=C(\C)c1cc(=O)c2c(C)cc3c(c2o1)C(=O)c1c(O)c(C2CC(C)(N(C)C)C(O)C(C)O2)cc(C2CC(N(C)C)C(O)C(C)O2)c1C3=O (configuration not stated)
inactive: [1] 1.95% and 21.3% | [2] -16% and 10.7% | [3] 14.6% and 17.4% | [4] 3.4% and 25.8% | [5] 8.2% and 9.4% | [6] -5.8% and 10.2%

CCCCCC(O)C1C(=O)OC(C)C(O)/C=C/C=C/C=C/C=C\C=C(\C)C(O)CC(O)CC(O)CC(O)CC(O)CC(O)CC1O (configuration not stated)
inactive: [1] 2.6% and 13.8% | [2] 16.9% and -17.5% | [3] -18.1% and -4.65% | [4] 68.2% and 1.3% | [5] 5.85% and 12.3% | [6] 62.3% and 6.3%

Cc1ccc(S(=O)(=O)Nc2cc(=O)[nH]c3c2CCC3)cc1
inactive: [1] -2.05% and 43.4% | [2] -4.75% and 18.3% | [3] 9.25% and -26.8% | [4] -52% and 0.65% | [5] -18% and 24.2% | [6] -6.2% and 2.9%

COc1ccc2[nH]ccc(=O)c2c1
inactive: [1] -28.1% and 8.75% | [2] -24.3% and -0.05% | [3] -47.5% and 12.3% | [4] -4.25% and -5.6% | [5] -43% and -3.7% | [6] -18.7% and 5.95%

O=C(O)CC(O)C(=O)O (configuration not stated)
inactive: [1] -2.95% and 0.45% | [2] -20.2% and 3.55% | [3] -39.1% and -1.05% | [4] -19.6% and 3.85% | [5] 5.25% and -2.85% | [6] -43% and -1.2%

N#CC(C#N)=CN1CCOCC1
inactive: [1] -0.6% and 8.35% | [2] -24.1% and 8.95% | [3] 1.75% and -7.75% | [4] -22.5% and 10.4% | [5] -0.6% and -0.55% | [6] 4.1% and -12.9%

ClCC(CCl)(CCl)CCl
inactive: [1] 24.6% and 1.15% | [2] 6.95% and -12.9% | [3] 13.4% and 7.95% | [4] 6% and 20.1% | [5] 12.3% and -0.2% | [6] 5.85% and 1.45%

OC1CCN2Cc3ccccc3N=C12 (configuration not stated)
inactive: [1] 3.1% and 22.2% | [2] -0.3% and 21.7% | [3] 17.4% and -5.9% | [4] 4.5% and 15.8% | [5] -3.05% and 13.4% | [6] -2% and -16.8%

COc1ccc(-c2cc(-c3ccco3)c(C#N)c(=O)n2C2OC(COC(C)=O)C(OC(C)=O)C(OC(C)=O)C2OC(C)=O)cc1 (configuration not stated)
inactive: [1] 8.3% and -23% | [2] 12.3% and 1.9% | [3] 23.9% and 4% | [4] 42.2% and 8.8% | [5] 16.8% and -2.2% | [6] 11.1% and -19.1%

From PubChem BioAssay (NCI)
